Screening data from PubChem BioAssay.
DT40 TDP1 CPT: DT40-hTDP1 cell growth loss with CPT; Potency, µM (series often up to 46.2 µM), inactives show at the top dose activity change, negative = growth inhibition, usual class: inhibitors; 420,000 compounds, 12% hits; chicken DT40 Tdp1-/-;hTDP1 cells + 20 nM CPT, ATP luminescence, 48 h; AID 686979; note: potency is the fitted concentration of half-maximal effect; nearly all actives have a fitted effect of over 55% in size
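Chicken DT40 Tdp1-/- cells stably complemented with human TDP1 were seeded at 400 cells/well in medium containing 20 nM camptothecin, exposed to pin-transferred compounds, and grown at 37 °C for at least 48 hr. Viability was read as ATP luminescence.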
HT1080 IDH1KD tx: HT-1080 IDH1 knockdown cell toxicity (counter line); Potency, µM (doses to about 46.1 µM), inactives show top-dose activity, negative = toxicity, actives largely listed as cytotoxic; 360,000 compounds, 2% hits; HT-1080 IDH1 knockdown viability, ATP luminescence, 48 h;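 note: potency is the fitted concentration of half-maximal effect; 0% = DMSO wells and -100% = cell-free medium wells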
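CellTiter-Glo luminescence after 48 h compound exposure at 37 degrees C of IDH1-knockdown HT-1080 cells in 5% FBS RPMI. %Activity scaled between DMSO wells and cell-free media wells, with curves fitted and assigned curve classes.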
TDP1 cell noCPT: qHTS for Inhibitors of human tyrosyl-DNA phosphodiesterase 1 (TDP1): qHTS in cells in absence of CPT | AID 686978, 2013 | DT40 Tdp1-/- hTDP1 cells, no CPT, ATP luminescence, 48 h | 420,000 compounds, 15% hits | Potency, µM (highest dose often 46.2 µM), for inactives: at the highest dose activity change, negative = growth inhibition, hits mostly inhibitors; note: potency is the fitted concentration of half-maximal effect; nearly all actives have a fitted effect of over 55% in size
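Chicken DT40 Tdp1-/- cells complemented with human TDP1, screened without camptothecin (DMSO vehicle only), 400 cells/well. Compounds pin-transferred, cells incubated at 37 °C for at least 48 hr. Growth read as ATP-dependent luminescence (CellTiter-Glo, 30 min at RT).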
IL-1B inflam inh: inhibitors of inflammasome signaling (IL-1 beta secretion) | THP-1 LPS/ATP IL-1B secretion, AlphaLISA, 16 h; active compounds read low | activity change, % at 57.5 µM | 360,000 compounds, 4.7% hits | AID 743279; in the data active = activity change below about -50%; inconclusive = mostly about -30% to -49%
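THP-1 cells pretreated 1 hr with compounds (up to 57.5 uM final), then stimulated with LPS (250 ng/mL final) plus ATP (1.25 mM final); secreted IL-1B measured by AlphaLISA after 16 hr, decreased signal indicating inhibition.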
HT1080NT lethal: kills 2HG-producing HT-1080-NT fibrosarcoma cells; HT-1080-NT fibrosarcoma viability, CellTiter-Glo ATP luminescence, 48 h; Potency, µM (highest dose often 46.1 µM), without a hit: at the top dose activity, negative = less viability, actives largely listed as cytotoxic; 360,000 compounds, 1.6% hits; AID 686970;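 note: NT is the 2HG producing partner of a matched IDH1 knockdown line; potency is the fitted concentration of half-maximal effect; 0% = DMSO-treated cells and -100% = media-only wells without cells; nearly all actives have a fitted effect of over 55% in size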
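Compounds were tested in concentration-response format on HT-1080-NT cells for 48 hours at 37 degrees C. Cell viability came from CellTiter-Glo luminescence; curves were classified by r2, response magnitude and activity.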
ELG1 DNA repair: inhibitors of ELG1-dependent DNA repair in HEK293T cells; HEK293T ELG1-luciferase reporter, luminescence, 16 h; DNA damage induced by 5-fluorouridine; Potency, µM (series often up to 46.1 µM), inactives show top-dose activity change, negative = inhibition, usual class: inhibitors; 330,000 compounds, 2.3% hits; AID 504467; note: potency is the fitted concentration of half-maximal effect; nearly all actives have a fitted effect of over 55% in size
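5-Fluorouridine DNA damage + compound/DMSO, 2,000 cells/well, 16 h, 37 °C/5% CO2. ONE-Glo, 30 min RT, luminescence. Readout = decrease in reporter signal.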
The depositor's hits bear a star; i = inactive; ? = inconclusive; / = no result given; [ ] = dose if it differs, or a comment. A selection: hits, their analogues and other compounds. The true share with any hit is near 19%. Unless noted, calls come from the whole dose curve; as a rule, active = well fitted curve in the direction sought with a large enough effect; inconclusive = small, poorly fitted or top-dose-only effect, or another doubt; inactive = no such curve, though single readings can be large; an effect the other way counts as inactive or inconclusive. Unless noted, % is set by controls: 0 for no effect and ±100 for the full control effect.

SMILES	DT40 TDP1 CPT	HT1080 IDH1KD tx	TDP1 cell noCPT	IL-1B inflam inh	HT1080NT lethal	ELG1 DNA repair
CCOC(=O)Cn1c(=O)c(F)cn(Cc2ccc(OC)c([N+](=O)[O-])c2)c1=O	-8%	20%	-26%	21	?	9%
CN(C)c1ccc(/C=C/C(=O)c2cc(Cl)ccc2O)cc1	?	0%	?	-11	-10%	?
O=C(NCc1ccccc1CN1CCCC1)C1CCN(C(=O)c2ccc(F)cc2)CC1	-9%	-1%	-10%	-23	1%	16%
O=C(Cc1ccc(S(=O)(=O)N2CCOCC2)s1)Nc1ccc(S(=O)(=O)N2CCCCC2)cc1	18µM*	-18%	?	-15	-19%	?
O=C(NCCSCc1c(F)cccc1Cl)C1CCN(S(=O)(=O)Cc2ccccc2)CC1	-25%	/	-17%	/	/	/
CO[C@H]1CN(C)C(=O)c2ccc(NC(=O)NC(C)C)cc2OC[C@H](C)NC[C@H]1C	7%	19%	0%	-8	17%	/
O=C1N(Cc2cccnc2)C[C@@H]2C[C@@H](c3ccccc3C#Cc3ccccc3)N3CCC[C@@]123	29µM*	?	16µM*	-11	0%	-8%
CCCOc1cccc(C2c3c(oc4ccc(F)cc4c3=O)C(=O)N2Cc2ccc3c(c2)OCO3)c1 (stereo not given)	1%	/	18%	/	/	/
NC(=O)c1nsc(C(=O)N(c2cccc(O)c2)C(C(=O)NC2CCCC2)c2ccc(Cl)cc2)c1N (stereo not given)	4%	-4%	?	-1	-10%	-17%
CCN(Cc1ccccc1)S(=O)(=O)CCNC(=O)c1ccc(OC)cc1	9%	3%	-27%	-17	17%	10%
COc1ccc(N2C(=O)CS(=O)(=O)C23C(=O)N(Cc2cccc(F)c2)c2ccccc23)cc1OC (stereo not given)	-24%	/	?	/	/	/
Cc1cc(C)n(CCc2nc(-c3ccco3)cs2)n1	11µM*	-9%	13µM*	25	27%	?
O=C(/C=C/c1ccc(F)cc1)Nc1cc(S(=O)(=O)N2CCOCC2)ccc1N1CCCC1	-20%	0%	?	-22	17%	-12%
O=C(CN1C(=O)NC2(CCc3ccccc32)C1=O)c1ccc(Br)cc1 (stereo not given)	?	0%	-26%	-59*	-2%	-9%
COc1ccc(S(=O)(=O)N2CCCCCC2)cc1NC(=O)c1ccccc1F	16µM*	-2%	-80%	0	-5%	?
CCn1cc(-c2ccccc2)c(C(=O)O)c1-c1ccc(OC)cc1	1%	14%	-22%	15	16%	1%
O=C(CSc1nc(Nc2ccccc2)nc(N2CCOCC2)n1)NC1CCCCC1	?	-6%	?	-6	-8%	7%
CCOC(=O)[C@]12CCCC=C1N(Cc1ccc3c(c1)OCO3)C(=O)[C@H](CC(=O)NCc1cccc(C(F)(F)F)c1)C2	?	16µM*	16µM*	0	10µM*	/
O=c1c(Cl)nc2cc(Cl)ccc2n1CCNc1ncc(C(F)(F)F)cc1Cl	0.52µM*	3%	0.58µM*	27	1%	?
c1ccc(C2=Nc3ccccc3NC(c3ccccc3)C2)cc1 (stereo not given)	?	-23%	15µM*	-16	4%	?
CCOC(=O)[C@]12CCC=C1N(Cc1ccc3c(c1)OCO3)C(=O)[C@H](CC(=O)NCc1cccc(C(F)(F)F)c1)C2	21µM*	?	23µM*	-8	?	/
CCN(CC)C(=O)C1=C(C)N(CCC2=CCCCC2)C(=O)C(CC(=O)NCc2cccs2)C1 (stereo not given)	-16%	0%	-28%	?	0%	/
O=C(O)Cn1c(C(F)(F)F)nc2ccccc21	2%	11%	-28%	10	15%	/
Cc1ccccc1OCC(O)CNC1CCC(NCC(O)COc2ccccc2C)CC1 (stereo not given)	3.7µM*	2.3µM*	2.3µM*	-98*	2.9µM*	?
O=C(COC(=O)c1ccc(O)cc1)Nc1ccc2c(c1)OCO2	?	7%	12µM*	6	1%	13%
SMILES	DT40 TDP1 CPT	HT1080 IDH1KD tx	TDP1 cell noCPT	IL-1B inflam inh	HT1080NT lethal	ELG1 DNA repair
COc1cccc(CN2CCC2(C)C(=O)Nc2ccc3c(c2)CCN3C(C)=O)c1F (stereo not given)	?	-20%	?	?	-21%	/
COc1cc(C2C(C(=O)Nc3ccccc3)=C(C)Nc3nnnn32)cc(OC)c1OC (stereo not given)	5%	/	12µM*	/	/	/
CC(=O)N(C(C)=O)c1ccc(Oc2ccc(Oc3ccc(N(C(C)=O)C(C)=O)cc3)cc2)cc1	?	-21%	?	-24	-7%	/
Cc1ccc(NC(=O)CN(C)C(=O)c2ccccc2Cc2ccccc2)cc1	?	-21%	?	-58*	-1%	-6%
Cc1ccc(C2/C(=C(\O)c3ccc4c(c3)OCCO4)C(=O)C(=O)N2CC2CCCO2)cc1 (stereo not given)	-3%	0%	3%	i	-10%	1%
COc1ccc(Cl)cc1NC(=O)CSc1ccc2nnc(CCNS(=O)(=O)c3ccccc3)n2n1	18µM*	/	?	/	/	/
Cc1cccc(C)c1OCC(=O)N(Cc1ccco1)C1CCS(=O)(=O)C1 (stereo not given)	-10%	-6%	-8%	-16	9%	23%
OCCOCCn1c(C2CCCN2c2nc(-c3ccc(F)cc3)cs2)nc2cc(Cl)c(Cl)cc21 (stereo not given)	?	?	21µM*	-54*	?	/
COc1ccccc1N1CCN(C(=O)c2cc(S(=O)(=O)N3CCC(C)CC3)cn2C)CC1	21µM*	/	?	/	/	/
c1csc(-c2cn3ccc4ccccc4c3n2)c1	-14%	-29%	-19%	-62*	-19%	16µM*
COCCNc1nc(-c2ccc(OC)cc2C)c2sc(-c3ccccc3)cc2n1	21µM*	?	16µM*	-11	?	/
O=C(C1CCN(S(=O)(=O)c2cccc3cccnc23)CC1)N1CCn2c1nc1ccccc12	?	-3%	?	-9	0%	23µM*
COc1ccccc1NC(=O)c1cc(-c2ccc(C)o2)nc2ccccc12	?	11%	?	0	0%	1%
CCc1c(C2(O)CCCCC2)[nH]c2cc(C(F)(F)F)ccc12	?	?	13µM*	0	?	-10%
O=S(=O)(CCNCc1ccco1)NC1CCCCC1	-8%	0%	-5%	12	4%	/
CC(C)c1cc(=O)n2c(nc3ccccc32)[nH]1	?	-2%	?	-1	-6%	-3%
